Several values for one entry are separate records, joined by “and”; a condition that tells them apart may be missing. Identical values can stand only once. Records with an inconclusive call do not appear. Activity calls are given as the source filed them. Unless noted, calls come from the whole dose curve; as a rule, active = well fitted inhibition curve with a large enough effect; inconclusive = small, poorly fitted or top-dose-only effect; inactive = flat fitted curve, though single readings scatter.
% is set by controls: 0 for no effect and ±100 for the full control effect.

Sequence of Thyroid hormone receptor beta (Homo sapiens) (P10828 whole entry, looked up): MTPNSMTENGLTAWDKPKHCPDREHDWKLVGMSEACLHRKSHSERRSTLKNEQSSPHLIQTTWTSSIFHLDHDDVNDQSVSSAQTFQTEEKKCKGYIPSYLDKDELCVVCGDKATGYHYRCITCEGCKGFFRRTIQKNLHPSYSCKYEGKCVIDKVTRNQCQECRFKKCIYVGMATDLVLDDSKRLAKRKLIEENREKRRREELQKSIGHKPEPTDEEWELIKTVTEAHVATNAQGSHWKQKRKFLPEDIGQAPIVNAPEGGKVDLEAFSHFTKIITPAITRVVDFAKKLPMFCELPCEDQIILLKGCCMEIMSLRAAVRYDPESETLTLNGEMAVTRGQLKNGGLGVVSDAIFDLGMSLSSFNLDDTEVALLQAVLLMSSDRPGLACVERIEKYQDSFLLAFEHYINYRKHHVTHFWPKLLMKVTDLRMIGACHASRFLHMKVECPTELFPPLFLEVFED
Sequence of Voltage-gated inwardly rectifying potassium channel KCNH2 (Homo sapiens) (Q12809 whole entry, looked up): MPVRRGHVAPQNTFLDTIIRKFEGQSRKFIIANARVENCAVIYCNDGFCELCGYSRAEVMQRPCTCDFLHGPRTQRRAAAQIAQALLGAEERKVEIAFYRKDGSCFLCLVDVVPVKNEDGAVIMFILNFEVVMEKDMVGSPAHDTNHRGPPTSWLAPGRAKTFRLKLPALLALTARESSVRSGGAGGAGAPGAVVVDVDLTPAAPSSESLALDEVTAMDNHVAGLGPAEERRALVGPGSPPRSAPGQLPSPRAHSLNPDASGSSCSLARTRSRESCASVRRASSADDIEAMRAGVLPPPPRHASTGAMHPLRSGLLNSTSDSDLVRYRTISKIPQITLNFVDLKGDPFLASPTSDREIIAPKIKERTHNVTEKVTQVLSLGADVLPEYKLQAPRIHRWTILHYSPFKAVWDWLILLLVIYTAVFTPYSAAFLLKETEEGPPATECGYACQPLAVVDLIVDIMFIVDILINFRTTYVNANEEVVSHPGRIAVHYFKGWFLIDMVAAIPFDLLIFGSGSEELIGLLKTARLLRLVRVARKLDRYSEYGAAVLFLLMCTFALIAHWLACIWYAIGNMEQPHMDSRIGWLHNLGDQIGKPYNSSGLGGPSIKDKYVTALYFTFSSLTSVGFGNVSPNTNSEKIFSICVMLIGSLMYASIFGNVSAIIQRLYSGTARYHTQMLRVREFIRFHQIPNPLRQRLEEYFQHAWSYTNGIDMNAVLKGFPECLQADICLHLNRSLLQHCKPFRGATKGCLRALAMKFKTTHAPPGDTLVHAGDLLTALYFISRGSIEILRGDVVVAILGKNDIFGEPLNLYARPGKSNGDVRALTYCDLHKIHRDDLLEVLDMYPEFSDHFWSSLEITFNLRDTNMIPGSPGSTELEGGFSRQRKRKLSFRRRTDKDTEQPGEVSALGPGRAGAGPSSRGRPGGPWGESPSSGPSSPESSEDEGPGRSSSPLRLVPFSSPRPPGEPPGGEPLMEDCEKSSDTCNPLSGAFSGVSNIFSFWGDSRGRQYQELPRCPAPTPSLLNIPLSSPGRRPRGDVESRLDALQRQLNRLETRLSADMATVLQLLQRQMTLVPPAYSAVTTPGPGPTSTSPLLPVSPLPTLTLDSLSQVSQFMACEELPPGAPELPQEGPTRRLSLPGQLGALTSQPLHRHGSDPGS

One test concerns the target Thyroid hormone receptor beta (Homo sapiens) (UniProt P10828). In words: qHTS assay for small molecule antagonists of thyroid hormone receptor beta signaling (AID 588547; active = well fitted inhibition curve with a large enough effect in the signal ratio, with a control signal flat, not every such curve was filed as active; the % refers to the signal ratio;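 note: cells stimulated with 0.4 nM T3 agonist during compound exposure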). Particulars: TR-UAS-bla HEK293, beta-lactamase ratio, antagonist mode, 18 h. An outline of the steps: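 TR-UAS-bla GripTite HEK293 cells in 2% charcoal/dextran FBS medium; compounds 0.59 nM to 92 uM with T3 at 0.4nM final, 18 h at 37 C. Beta-lactamase read by CCF4 fluorescence (460/530 nm); Hill fits gave IC50 and efficacy.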
(In general: qHTS replaces the single test concentration by a dilution series.)
Consider `CC1=CCC(C(C)(C)O)CC1` (stereo not given), for which the activity change % (negative = inhibition) was -18.4% (inactive).

Take `O=CCCCC=O`: the activity change % (negative = inhibition) is 0.64% (inactive). On the same count and under the same terms, in the case of `Nc1ccn([C@H]2CS[C@@H](CO)O2)c(=O)n1` it was 10.8% (inactive). Still for that read-out and setting: the same measure for `CCCCC/C=C\C/C=C\CCCCCCCC(=O)O`: 8.73% (inactive) and 0.41% (inactive); for `CCCCCCCC(=O)O`: 8.96% (inactive) and 0.409% (inactive). Regarding `CCCCCCCC/C=C\CCCCCCCC(=O)O`, the activity change % (negative = inhibition) is -12.5% (inactive). Turning to `O=C(O)CCC(=O)C(=O)O`, the activity change % (negative = inhibition) was 1.53% (inactive). Regarding `CC(O)CO` (stereo not given), the activity change % (negative = inhibition) was 11.6% (inactive) and -10.9% (inactive).

`O=S(=O)(O)O`: the activity change % (negative = inhibition) is 16% (inactive) and -10.1% (inactive). On to `CCCCC(CC)COC(=O)CC(C(=O)OCC(CC)CCCC)S(=O)(=O)O` (stereo not given), for which the activity change % (negative = inhibition) is -5.51% (inactive). On to `CC1=C(/C=C/C(C)=C/C=C/C(C)=C/CO)C(C)(C)CCC1`, for which the activity change % (negative = inhibition) is 7.96% (inactive) and 4.62% (inactive). On the same count and under the same terms, in the case of `CC(C)=O` it was -5.42% (inactive); in that of `IC(I)I`, 1.7% (inactive) and 9.81% (inactive). On the same count and under the same terms, the same measure for `CCOc1ccc2c(c1)C(C)=CC(C)(C)N2`: 8.54% (inactive). The same measure, in the same setting: the same measure for `CC1(C)C(C=C(Cl)Cl)C1C(=O)OCc1cccc(Oc2ccccc2)c1` (stereo not given): 3.43% (inactive) [middle of 4 runs]; for `CCOC(C)=O`: -2.37% (inactive).

In another test the target is Voltage-gated inwardly rectifying potassium channel KCNH2 (Homo sapiens) (UniProt Q12809). The test is described as follows: qHTS Assay for Small Molecule Inhibitors of the Human hERG Channel Activity (AID 588834).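 For activity change, negative = inhibition: U2OS cells transduced with hERG by BacMam; top concentration of the series differs between compounds.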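 Note: lower thallium flux fluorescence means stronger hERG block; nearly all actives have a fitted effect of over 50% in size.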 Note: potency is the fitted concentration of half-maximal effect. Particulars: U2OS BacMam hERG, FluxOR thallium flux fluorescence; series mostly up to 46.1 µM; activity change, negative = inhibition: at the top concentration. A digest of the protocol:
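Cells were infected with hERG-BacMam virus for 4 hrs at room temperature, grown overnight, then seeded at 2000/well. After dye loading and roughly 10 min compound treatment, thallium influx was triggered and fluorescence recorded.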
On to `CCC(=O)OCC(=O)[C@@]1(OC(=O)CC)[C@H](C)C[C@H]2[C@H]3[C@H]([C@@H](O)C[C@@]21C)[C@@]1(C)C=CC(=O)C=C1C[C@H]3Cl`, for which the “activity change, negative = inhibition” value was 18.2% [at 20.6 µM] (inactive). The same measure, in the same setting: in the case of `CC1=CCC(C(C)(C)O)CC1` (stereo not given) it was 0.169% (inactive).

Take `CNc1cc(OC)c(C(=O)N[C@H]2CCN(Cc3ccccc3)[C@H]2C)cc1Cl`: the Potency is 12.6 µM (active).

`CC(Oc1ccccc1)C(=O)N[C@@H]1C(=O)N2[C@@H]1SC(C)(C)[C@@H]2C(=O)O` (stereo not given in full): the “activity change, negative = inhibition” value was -10.4% [at 20.6 µM] (inactive). For `CC(=O)OCC(=O)[C@@]1(O)CC[C@H]2[C@@H]3C[C@H](C)C4=CC(=O)C=C[C@]4(C)[C@H]3[C@@H](O)C[C@@]21C`, the “activity change, negative = inhibition” value was -4.28% (inactive).

For `CC[C@H]1OC(=O)[C@H](C)[C@@H](O[C@H]2C[C@@](C)(OC)[C@@H](O)[C@H](C)O2)[C@H](C)[C@@H](O[C@@H]2O[C@H](C)C[C@H](N(C)C)[C@H]2O)[C@](C)(O)C[C@@H](C)/C(=N\OCOCCOC)[C@H](C)[C@@H](O)[C@]1(C)O`, the “activity change, negative = inhibition” value is -15.7% [at 20.6 µM] (inactive).

On to `CO[C@@H]1[C@@H](O[C@@H]2O[C@H](C)[C@@H](O[C@H]3C[C@@](C)(O)[C@@H](OC(=O)CC(C)C)[C@H](C)O3)[C@H](N(C)C)[C@H]2O)[C@@H](CC=O)C[C@@H](C)C(=O)/C=C/C2OC2C[C@@H](C)OC(=O)C[C@H]1OC(C)=O` (stereo not given in full), for which the “activity change, negative = inhibition” value is 8.54% (inactive).

For `CCCCC/C=C\C/C=C\CCCCCCCC(=O)O`, the Potency entry was “inactive”.

Regarding `CCC(=O)O[C@@H]1CC(=O)O[C@H](C)C/C=C/C=C/[C@H](O)[C@H](C)C[C@H](CC=O)[C@H](O[C@@H]2O[C@H](C)[C@@H](O[C@H]3C[C@@](C)(O)[C@@H](OC(=O)CC)[C@H](C)O3)[C@H](N(C)C)[C@H]2O)[C@H]1OC`, the “activity change, negative = inhibition” value was 6.55% [at 20.6 µM] (inactive). In the case of `O=C(O)CCC(=O)C(=O)O`, the Potency entry is “inactive”. As to `CO[C@H]1C=CO[C@@]2(C)Oc3c(C)c(O)c4c(O)c(c5c(nc6cc(C)ccn65)c4c3C2=O)NC(=O)/C(C)=C\C=C[C@H](C)[C@H](O)[C@@H](C)[C@@H](O)[C@@H](C)[C@H](OC(C)=O)[C@@H]1C`, the “activity change, negative = inhibition” value was -26.2% (inactive). The same measure, in the same setting: the same measure for `CCC1OC(=O)C[C@@H](O)[C@H](C)[C@@H](O[C@@H]2O[C@H](C)C[C@H](N(C)C)[C@H]2O)[C@@H](CC=O)C[C@@H](C)C(=O)/C=C/[C@]2(C)OC2C1C` (stereo not given in full): 5.84% (inactive); for `O=C(O)C[C@H](O)C[C@H](O)/C=C/c1c(C2CC2)nc2ccccc2c1-c1ccc(F)cc1`: -4.45% (inactive). Same read-out and setting: in the case of `CC[N+](CC)(CC)CCC(O)(c1ccccc1)C1CCCCC1` (stereo not given) it was 2.59% [at 20.6 µM] (inactive); in that of `CO/N=C(\C(=O)N[C@@H]1C(=O)N2C(C(=O)O)=C(CSc3cnns3)CS[C@H]12)c1csc(N)n1`, 2.75% (inactive). The same measure, in the same setting: in the case of `CC[C@@H](C(=O)[C@@H](C)[C@@H](O)[C@H](C)CCc1ccc(C)c(O)c1C(=O)O)[C@H]1O[C@](CC)([C@H]2CC[C@](O)(CC)[C@H](C)O2)C[C@@H]1C` it was 151% (inactive).

With `CC(C)=O`, the Potency result is “inactive”. With `CC(=O)OCC(=O)[C@@]12OC3(CCCC3)O[C@@H]1C[C@H]1[C@@H]3CCC4=CC(=O)C=C[C@]4(C)[C@@]3(F)[C@@H](O)C[C@@]12C`, the “activity change, negative = inhibition” value is -15.7% (inactive). With `OCC(S)CS` (stereo not given), the “activity change, negative = inhibition” value is 5.2% (inactive).

The record behind these values is PubChem BioAssay (NCATS).
